From PubChem BioAssay AID1159580 (chemical genetic matrix, 2015)
About 2,000 (36%) of roughly 5,500 compounds were called active. Inconclusive results (about 18%) are left out. Rule as the data show it: active = normalized growth mostly below about 0.91 (no sharp cut-off); inconclusive = no clear call, values can overlap the other calls; inactive = mostly above about 0.92. The list shows a part of the results.

Assay: chemical genetic growth profiling, strain panel (AID 1159580);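 also: tested at 20 µM; growth read once vehicle control cultures reached saturation at 30 °C; 1 = growth at the plate median or of vehicle wells; lower values mean less growth of the strain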
Details: growth OD
[1] = S. cerevisiae deletion strains, locus YDL101C, strain DUN1, active compounds read low
[2] = S. cerevisiae deletion strains, locus YHR030C, strain SLT2, active compounds read low

Measured: normalized growth

O=C(O)C1c2ccccc2Oc2ccccc21
inactive: S. cerevisiae deletion strains, locus YAL013W, strain DEP1, active compounds read low 0.999 | S. cerevisiae deletion strains, locus YBR229C, strain ROT2, active compounds read low 0.993 | S. cerevisiae deletion strains, locus YCL061C, strain MRC1, active compounds read low 0.99 | [1] 1 | S. cerevisiae deletion strains, locus YDL134C, strain PPH21, active compounds read low 1 | S. cerevisiae deletion strains, locus YDR150W, strain NUM1, active compounds read low 0.962 | S. cerevisiae deletion strains, locus YEL061C, strain CIN8, active compounds read low 0.996 | S. cerevisiae deletion strains, locus YGR078C, strain PAC10, active compounds read low 0.984 | [2] 0.987 | S. cerevisiae deletion strains, locus YHR087W, strain rtc3, active compounds read low 0.971 | S. cerevisiae deletion strains, locus YJL187C, strain SWE1, active compounds read low 0.992 | S. cerevisiae deletion strains, locus YJR043C, strain POL32, active compounds read low 1 | S. cerevisiae deletion strains, locus YJR075W, strain HOC1, active compounds read low 0.975 | S. cerevisiae deletion strains, locus YLR039C, strain RIC1, active compounds read low 0.984 | S. cerevisiae deletion strains, locus YLR058C, strain SHM2 (second series), active compounds read low 0.998 | S. cerevisiae deletion strains, locus YLR085C, strain ARP6, active compounds read low 0.969 | S. cerevisiae deletion strains, locus YLR262C, strain YPT6, active compounds read low 1 | S. cerevisiae deletion strains, locus YML094W, strain GIM5, active compounds read low 1.03 | S. cerevisiae deletion strains, locus YMR219W, strain ESC1, active compounds read low 0.989 | S. cerevisiae deletion strains, locus YMR263W, strain SAP30, active compounds read low 1.01 | S. cerevisiae deletion strains, locus YNL128W, strain TEP1, active compounds read low 1.01 | S. cerevisiae deletion strains, locus YNL153C, strain GIM3, active compounds read low 0.983 | S. cerevisiae deletion strains, locus YNL298W, strain CLA4 (second series), active compounds read low 0.993 | S. cerevisiae deletion strains, locus YNL322C, strain KRE1, active compounds read low 0.976 | S. cerevisiae deletion strains, locus YNR030W, strain Alg12, active compounds read low 1.01 | S. cerevisiae deletion strains, locus YPL055C, strain LGE1, active compounds read low 0.964 | S. cerevisiae deletion strains, locus YPL241C, strain CIN2, active compounds read low 0.971 | S. cerevisiae deletion strains, locus YPR135W, strain CTF4, active compounds read low 1.03 | S. cerevisiae strains, strain wild type, active compounds read low 1.01

O=C(Oc1cc(Cl)c(Cl)cc1Cl)C1c2ccccc2Oc2ccccc21
inactive: S. cerevisiae deletion strains, locus YAR019C, strain CDC15, active compounds read low 0.953 | S. cerevisiae deletion strains, locus YBL105C, strain PKC1, active compounds read low 0.943 | S. cerevisiae deletion strains, locus YBR135W, strain CKS1, active compounds read low 0.944 | S. cerevisiae deletion strains, locus YBR136W, strain MEC1, active compounds read low 0.937 | S. cerevisiae deletion strains, locus YBR160W, strain CDC28, active compounds read low 0.94 | S. cerevisiae deletion strains, locus YDL017W, strain CDC7, active compounds read low 0.937 | S. cerevisiae deletion strains, locus YDL028C, strain MPS1, active compounds read low 0.943 | [1] 0.945 | S. cerevisiae deletion strains, locus YDL108W, strain KIN28, active compounds read low 0.941 | S. cerevisiae deletion strains, locus YDL132W, strain cdc53, active compounds read low 0.934 | S. cerevisiae deletion strains, locus YDL214C, strain PRR2, active compounds read low 0.95 | S. cerevisiae deletion strains, locus YDR052C, strain DBF4, active compounds read low 0.96 | S. cerevisiae deletion strains, locus YDR054C, strain cdc34, active compounds read low 0.927 | S. cerevisiae deletion strains, locus YDR226W, strain ADK1, active compounds read low 0.963 | S. cerevisiae deletion strains, locus YDR477W, strain SNF1, active compounds read low 0.912 | S. cerevisiae deletion strains, locus YER123W, strain YCK3, active compounds read low 0.961 | S. cerevisiae deletion strains, locus YER133W, strain GLC7, active compounds read low 0.982 | S. cerevisiae deletion strains, locus YFL009W, strain cdc4, active compounds read low 0.933 | S. cerevisiae deletion strains, locus YFL029C, strain CAK1, active compounds read low 0.95 | S. cerevisiae deletion strains, locus YFR003C, strain YPI1, active compounds read low 0.941 | S. cerevisiae deletion strains, locus YFR019W, strain FAB1, active compounds read low 0.996 | S. cerevisiae deletion strains, locus YFR028C, strain CDC14, active compounds read low 0.949 | S. cerevisiae deletion strains, locus YGR040W, strain KSS1, active compounds read low 0.907 | S. cerevisiae deletion strains, locus YGR052W, strain FMP48, active compounds read low 0.924 | S. cerevisiae deletion strains, locus YGR092W, strain DBF2, active compounds read low 0.655 | S. cerevisiae deletion strains, locus YHR079C, strain IRE1, active compounds read low 0.829 | S. cerevisiae deletion strains, locus YHR082C, strain KSP1, active compounds read low 0.976 | S. cerevisiae deletion strains, locus YHR205W, strain SCH9, active compounds read low 0.924 | S. cerevisiae deletion strains, locus YIL147C, strain SLN1, active compounds read low 0.936 | S. cerevisiae deletion strains, locus YJL095W, strain BCK1, active compounds read low 0.862 | S. cerevisiae deletion strains, locus YJL128C, strain PBS2, active compounds read low 0.887 | S. cerevisiae deletion strains, locus YJL157C, strain FAR1, active compounds read low 0.979 | S. cerevisiae deletion strains, locus YJR016C, strain ILV3, active compounds read low 0.945 | S. cerevisiae deletion strains, locus YJR066W, strain TOR1 (second series), active compounds read low 0.865 | S. cerevisiae deletion strains, locus YJR066W, strain TOR1, active compounds read low 0.93 | S. cerevisiae deletion strains, locus YKL048C, strain ELM1, active compounds read low 0.883 | S. cerevisiae deletion strains, locus YKL067W, strain YNK1, active compounds read low 0.951 | S. cerevisiae deletion strains, locus YKL101W, strain HSL1, active compounds read low 0.9 | S. cerevisiae deletion strains, locus YKL193C, strain SDS22, active compounds read low 0.958 | S. cerevisiae deletion strains, locus YKL203C, strain TOR2, active compounds read low 0.958 | S. cerevisiae deletion strains, locus YLR133W, strain CKI1, active compounds read low 0.981 | S. cerevisiae deletion strains, locus YLR403W, strain SFP1, active compounds read low 0.957 | S. cerevisiae deletion strains, locus YML070W, strain DAK1, active compounds read low 0.962 | S. cerevisiae deletion strains, locus YMR001C, strain CDC5, active compounds read low 0.951 | S. cerevisiae deletion strains, locus YMR205C, strain PFK2 (second series), active compounds read low 0.971 | S. cerevisiae deletion strains, locus YMR277W, strain FCP1, active compounds read low 0.96 | S. cerevisiae deletion strains, locus YNL006W, strain LST8, active compounds read low 0.945 | S. cerevisiae deletion strains, locus YNL020C, strain ARK1, active compounds read low 0.986 | S. cerevisiae deletion strains, locus YNL161W, strain CBK1, active compounds read low 0.94 | S. cerevisiae deletion strains, locus YNL183C, strain NPR1, active compounds read low 0.884 | S. cerevisiae deletion strains, locus YNL207W, strain RIO2, active compounds read low 0.925 | S. cerevisiae deletion strains, locus YNL222W, strain SSU72, active compounds read low 0.942 | S. cerevisiae deletion strains, locus YNL307C, strain MCK1 (second series), active compounds read low 0.9 | S. cerevisiae deletion strains, locus YOL078W, strain AVO1, active compounds read low 0.959 | S. cerevisiae deletion strains, locus YOL136C, strain PFK27, active compounds read low 0.976 | S. cerevisiae deletion strains, locus YOR061W, strain CKA2, active compounds read low 0.995 | S. cerevisiae deletion strains, locus YOR119C, strain RIO1, active compounds read low 0.988 | S. cerevisiae deletion strains, locus YOR231W, strain MKK1, active compounds read low 0.856 | S. cerevisiae deletion strains, locus YOR329C, strain SCD5, active compounds read low 0.943 | S. cerevisiae deletion strains, locus YPL031C, strain PHO85, active compounds read low 0.903 | S. cerevisiae deletion strains, locus YPL153C, strain RAD53, active compounds read low 0.904 | S. cerevisiae deletion strains, locus YPL204W, strain HRR25, active compounds read low 0.867 | S. cerevisiae deletion strains, locus YPL209C, strain IPL1, active compounds read low 0.938 | S. cerevisiae deletion strains, locus YPR025C, strain CCL1, active compounds read low 0.939 | S. cerevisiae deletion strains, locus YPR106W, strain ISR1, active compounds read low 0.931 | S. cerevisiae deletion strains, locus YPR111W, strain DBF20, active compounds read low 0.901 | S. cerevisiae deletion strains, strain NNK1, active compounds read low 0.927 | S. cerevisiae deletion strains, strain TSCII, active compounds read low 0.944
active: [2] 0.75 | S. cerevisiae deletion strains, locus YLR113W, strain HOG1, active compounds read low 0.758 | S. cerevisiae deletion strains, locus YPL256C, strain CLN2, active compounds read low 0.821
